Outcome and AC50 data for five compounds are collected here from PubChem BioAssay (EPA / NIEHS).

Experiment [1] has as its target GAL4 Transcription Factor (Internal Marker), GAL4 (gene 855828) (UniProt P04386). The experiment in a line: ATG_GAL4_XSP2: Attagene TRANS-FACTORIAL Multi-Species (XSP2) HepG2 Assay for GAL4 Transcription Factor (Internal Marker) (AID 2283814).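 Note: GAL4 reporter mRNA background control in MRTU transfected cells not a receptor target.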 The essentials:
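HepG2 cells transiently transfected with GAL4-UAS reporter units, stimulated with 3 nM 6-alpha-fluorotestosterone plus 1.5 nM norgestrel, dosed 24 h. Reporter mRNA by RT-PCR/capillary electrophoresis; gain-of-signal fit versus DMSO, background control.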

The target in experiment [2] is zebrafish Estrogen Receptor (ER1), esr1 (gene 259252) (UniProt P57717). The experiment in a line: ATG_zfER1_XSP2: Attagene TRANS-FACTORIAL Multi-Species (XSP2) HepG2 Assay for zebrafish Estrogen Receptor (ER1) (AID 2283816). The essentials:
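HepG2 cells transiently transfected with a GAL4-UAS reporter and a chimeric zebrafish ER1-Gal4 construct, dosed 24 h. Reporter mRNA quantified by RT-PCR, labelling, HpaI digestion and capillary electrophoresis, relative to DMSO.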

Experiment [3] has as its system zebrafish Estrogen Receptor (ER2a), gene 317734. The experiment is described as follows: ATG_zfER2a_XSP2: Attagene TRANS-FACTORIAL Multi-Species (XSP2) HepG2 Assay for zebrafish Estrogen Receptor (ER2a) (AID 2283818).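 Note: hits raise reporter mRNA so AC50 reflects activation of zebrafish ER2a.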 The essentials:
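HepG2 cells transiently transfected with GAL4-UAS reporter units and chimeric zebrafish ER2a-Gal4, exposed 24 h; medium contains 3 nM 6-alpha-fluorotestosterone and 1.5 nM norgestrel. Reporter mRNA quantified by RT-PCR, HpaI digestion, capillary electrophoresis; gain versus DMSO.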

Experiment [4] deals with frog Estrogen Receptor (ER), gene 398734. The experiment in a line: ATG_frER1_XSP2: Attagene TRANS-FACTORIAL Multi-Species (XSP2) HepG2 Assay for frog Estrogen Receptor (ER) (AID 2283821).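 Note: hits raise reporter mRNA above DMSO baseline so potency means agonist or activator.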 The essentials: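 HepG2, transient MRTU transfection, chimeric NR-GAL4/UAS reporters; 24 h compound exposure, 24-well. Readout: reporter mRNA via RT-PCR + capillary electrophoresis, fluorescence. Positive fit vs DMSO baseline.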

A short description of experiment [5]: ATG_M_19_XSP2: Attagene TRANS-FACTORIAL Multi-Species (XSP2) HepG2 Assay for M32 Transcription Factor (Internal Marker) (AID 2283822). The essentials:
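Internal background marker in a multi-species nuclear receptor TRANS panel: transfected HepG2 cells exposed 24 h, with 3 nM 6-alpha-fluorotestosterone and 1.5 nM norgestrel present. Readout is RT-PCR of reporter transcripts resolved by capillary electrophoresis, gain-of-signal versus DMSO.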

Experiment [6] relates to zebrafish Estrogen Receptor (ER2b), gene 317733. The experiment in a line: ATG_zfER2b_XSP2: Attagene TRANS-FACTORIAL Multi-Species (XSP2) HepG2 Assay for zebrafish Estrogen Receptor (ER2b) (AID 2283823).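 Note: fitted upward as reporter gain over DMSO so potency reflects activation.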 Put shortly:
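Transfect HepG2 with GAL4-UAS reporter constructs; dose chemicals, 24 h; isolate RNA, RT-PCR, FAM-label, HpaI digest; capillary electrophoresis. Gain-of-signal vs DMSO.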

Experiment [7] concerns the target Peroxisome proliferator-activated receptor gamma (Homo sapiens) (UniProt P37231). The experiment in a line: ATG_hPPARg_XSP2: Attagene TRANS-FACTORIAL Multi-Species (XSP2) HepG2 Assay for human Peroxisome Proliferator-activated Receptor gamma (PPARg) (AID 2283829).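 Note: actives raise reporter mRNA above DMSO so AC50 reflects PPARg activation.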 The essentials: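 Transient MRTU transfection, HepG2; TRANS format (exogenous NR-Gal4 chimeras). 24 h chemical exposure with 3 nM 6-alpha-fluorotestosterone and 1.5 nM norgestrel present. Readout: reporter mRNA via RT-PCR/CE fluorescence, up-direction vs DMSO.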

The target in experiment [8] is mouse Peroxisome Proliferator-activated Receptor gamma (PPARg), Pparg (gene 19016) (UniProt P37238). The experiment in a line: ATG_mPPARg_XSP2: Attagene TRANS-FACTORIAL Multi-Species (XSP2) HepG2 Assay for mouse Peroxisome Proliferator-activated Receptor gamma (PPARg) (AID 2283830).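 Note: hits are gains in reporter mRNA above DMSO so AC50 marks activation.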 The essentials:
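HepG2 cells transiently transfected with GAL4-UAS reporter units for chimeric NR-Gal4 proteins including mouse PPARg, exposed 24 h; medium contained 3 nM 6-alpha-fluorotestosterone and 1.5 nM norgestrel. Reporter mRNA quantified by RT-PCR, HpaI digestion and capillary electrophoresis, vs DMSO.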

For experiment [9], the target named is Nuclear receptor subfamily 1 group I member 2 (Mus musculus) (UniProt O54915). The experiment is described as follows: ATG_mPXR_XSP2: Attagene TRANS-FACTORIAL Multi-Species (XSP1) HepG2 Assay for mouse Pregnane X Receptor (PXR) (AID 2283831). The essentials: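 Transient HepG2 transfection, multiplexed GAL4-UAS reporters, NR-GAL4 chimeras. 24 h compound exposure. Readout: reporter mRNA, RT-PCR, fluorescent capillary electrophoresis; positive direction vs DMSO baseline.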

The subject of experiment [10] is turtle Estrogen Receptor (ERa), gene 101933533. The experiment in a line: ATG_trERa_XSP2: Attagene TRANS-FACTORIAL Multi-Species (XSP2) HepG2 Assay for turtle Estrogen Receptor (ERa) (AID 2283812).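 Note: human HepG2 liver cells transiently expressing turtle ERa-Gal4 chimeric receptor; actives raise reporter signal above DMSO so AC50 reflects agonist activity.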 Put shortly: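 HepG2 cells transiently transfected with GAL4-UAS reporter units expressing turtle ERa-Gal4 chimera. Reporter mRNA measured after 24 h dosing by RT-PCR, fluorescent labelling and capillary electrophoresis; gain of signal fitted versus DMSO.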

The target in experiment [11] is chicken Estrogen Receptor (ERa), ESR1 (gene 396099) (UniProt P06212). The experiment in a line: ATG_chERa_XSP2: Attagene TRANS-FACTORIAL Multi-Species (XSP2) HepG2 Assay for chicken Estrogen Receptor (ERa) (AID 2283817).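 Note: actives raise reporter signal above DMSO so AC50 reflects ER activation.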 Put shortly: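 HepG2 cells transiently transfected with multiplexed GAL4-UAS reporter units expressing chimeric chicken ERa-Gal4; 24 h compound exposure. Reporter mRNA measured by RT-PCR with 6-FAM labelling, HpaI digestion and capillary electrophoresis; gain-of-signal fitted versus DMSO.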

In experiment [12] the target is Estrogen receptor (Homo sapiens) (UniProt P03372). The experiment is described as follows: ATG_hERa_XSP2: Attagene TRANS-FACTORIAL Multi-Species (XSP2) HepG2 Assay for human Estrogen Receptor (ERa) (AID 2283827). Put shortly: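 HepG2 cells transiently transfected with multiplexed GAL4-UAS reporters driven by chimeric receptor-Gal4 proteins, dosed 24 h with 3 nM 6-alpha-fluorotestosterone and 1.5 nM norgestrel present. Reporter mRNA by RT-PCR and capillary electrophoresis; gain-of-signal fit versus DMSO.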

The nature of experiment [13]: ATG_M_06_XSP2: Attagene TRANS-FACTORIAL Multi-Species (XSP2) HepG2 Assay for M06 Transcription Factor (Internal Marker) (AID 2283811).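 Note: hits are increases in signal above the DMSO baseline.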 The essentials: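 HepG2 cells transiently transfected with GAL4-UAS multi-reporter constructs, dosed 24 h with 3 nM 6-alpha-fluorotestosterone plus 1.5 nM norgestrel present to stimulate androgen receptor. Reporter mRNA quantified by RT-PCR, 6-FAM labelling, HpaI digestion and capillary electrophoresis; gain-of-signal fitted versus DMSO baseline.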

For experiment [14], the target named is Estrogen receptor beta (Homo sapiens) (UniProt Q92731). The experiment is described as follows: ATG_hERb_XSP2: Attagene TRANS-FACTORIAL Multi-Species (XSP2) HepG2 Assay for human Estrogen Receptor (ERb) (AID 2283813).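 Note: actives raise reporter mRNA above DMSO so AC50 reflects agonist induction.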 The essentials:
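HepG2 cells transiently transfected with GAL4-UAS reporter units and chimeric human ERb-Gal4, 24 h exposure. Reporter mRNA quantified by RT-PCR with FAM labelling, HpaI digestion and capillary electrophoresis; gain of signal versus DMSO.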

Experiment [15] has as its system frog Estrogen Receptor (ER2), gene 100174814. The experiment is described as follows: ATG_frER2_XSP2: Attagene TRANS-FACTORIAL Multi-Species (XSP2) HepG2 Assay for frog Estrogen Receptor (ER2) (AID 2283828). The essentials: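 Human liver HepG2, transient MRTU transfection (TRANS format, exogenous NR–Gal4). 24 h cpd exposure. Total RNA → RT → PCR → FAM label → HpaI cut → CE. Positive direction vs DMSO.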

For experiment [16], the system named is turtle Androgen Receptor (AR), gene 101947425. The experiment in a line: ATG_trAR_XSP2: Attagene TRANS-FACTORIAL Multi-Species (XSP2) HepG2 Assay for turtle Androgen Receptor (AR) (AID 2283815).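 Note: potency for gain of reporter signal meaning activation above DMSO baseline.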 The essentials:
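HepG2 cells transiently transfected with GAL4-UAS reporter units for chimeric NR-Gal4 receptors; 24 h dosing in presence of 3 nM 6-alpha-fluorotestosterone and 1.5 nM norgestrel. Reporter mRNA by RT-PCR and capillary electrophoresis, gain of signal versus DMSO.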

Experiment [17] relates to chicken Androgen Receptor (AR), gene 422165. The experiment is described as follows: ATG_chAR_XSP2: Attagene TRANS-FACTORIAL Multi-Species (XSP2) HepG2 Assay for chicken Androgen Receptor (AR) (AID 2283819).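 Note: hits raise reporter mRNA above DMSO so potency is for activation.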 Put shortly: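 HepG2 cells transiently transfected with chicken AR–GAL4 chimeric reporter constructs, stimulated with 3 nM 6-alpha-fluorotestosterone plus 1.5 nM norgestrel, dosed 24 h. Reporter mRNA quantified by RT-PCR and capillary electrophoresis; gain of signal fitted versus DMSO.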

Experiment [18] relates to frog Androgen Receptor (AR), gene 399456. The experiment in a line: ATG_frAR_XSP2: Attagene TRANS-FACTORIAL Multi-Species (XSP2) HepG2 Assay for frog Androgen Receptor (AR) (AID 2283824).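 Note: actives raise reporter signal above DMSO so AC50 reflects agonist-like induction.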 Put shortly:
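HepG2 cells transiently transfected with GAL4-UAS reporter units and frog (Xenopus laevis) AR-Gal4 chimera; reporter mRNA measured 24 h after dosing by RT-PCR and capillary electrophoresis. Gain of signal fitted relative to DMSO baseline.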

“And” between values parts separate entries of the source, which are not always exact repeats. Identical values can stand only once. Results filed as inconclusive are left out. More than one record can exist for a structure, and the calls need not agree. The source made the active and inactive calls. Rule for the calls: active = hit-call score of the fitted dose curve at least 0.9, where 1 is the maximum; inconclusive = response in the unintended direction; inactive = score below 0.9.

Sequence of mouse Peroxisome Proliferator-activated Receptor gamma (PPARg), Pparg (gene 19016) (P37238 whole entry, looked up, the tested form may be a part): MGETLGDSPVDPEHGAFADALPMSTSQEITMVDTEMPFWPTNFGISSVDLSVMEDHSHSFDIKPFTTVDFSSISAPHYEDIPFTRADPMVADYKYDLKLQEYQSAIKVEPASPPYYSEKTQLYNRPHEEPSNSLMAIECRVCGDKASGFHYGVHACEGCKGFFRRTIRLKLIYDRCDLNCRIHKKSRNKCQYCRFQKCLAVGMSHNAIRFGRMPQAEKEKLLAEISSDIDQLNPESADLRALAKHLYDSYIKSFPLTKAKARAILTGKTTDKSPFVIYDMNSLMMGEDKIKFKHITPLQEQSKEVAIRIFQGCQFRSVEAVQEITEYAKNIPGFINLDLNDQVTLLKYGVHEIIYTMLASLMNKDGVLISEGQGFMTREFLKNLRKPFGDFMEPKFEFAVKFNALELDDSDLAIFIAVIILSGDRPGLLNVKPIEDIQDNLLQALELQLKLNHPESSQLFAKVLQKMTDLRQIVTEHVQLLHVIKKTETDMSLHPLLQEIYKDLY
Sequence of Estrogen receptor (Homo sapiens) (P03372 whole entry, looked up, the tested form may be a part): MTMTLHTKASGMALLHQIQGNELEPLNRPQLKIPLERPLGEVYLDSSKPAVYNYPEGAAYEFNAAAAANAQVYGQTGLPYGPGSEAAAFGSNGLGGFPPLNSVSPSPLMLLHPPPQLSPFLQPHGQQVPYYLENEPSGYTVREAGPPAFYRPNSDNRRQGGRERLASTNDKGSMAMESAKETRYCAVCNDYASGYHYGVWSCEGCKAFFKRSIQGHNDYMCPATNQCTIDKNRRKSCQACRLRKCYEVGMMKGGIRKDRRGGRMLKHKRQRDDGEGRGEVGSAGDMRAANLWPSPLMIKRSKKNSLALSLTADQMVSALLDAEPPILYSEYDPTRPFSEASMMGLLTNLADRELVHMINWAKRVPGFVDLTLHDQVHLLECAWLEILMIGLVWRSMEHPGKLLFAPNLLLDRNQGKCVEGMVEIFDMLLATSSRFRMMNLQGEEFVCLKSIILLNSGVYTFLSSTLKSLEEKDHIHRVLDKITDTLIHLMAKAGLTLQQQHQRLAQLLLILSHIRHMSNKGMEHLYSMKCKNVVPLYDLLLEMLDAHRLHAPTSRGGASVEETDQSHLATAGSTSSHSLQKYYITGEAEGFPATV
Sequence of chicken Estrogen Receptor (ERa), ESR1 (gene 396099) (P06212 whole entry, looked up, the tested form may be a part): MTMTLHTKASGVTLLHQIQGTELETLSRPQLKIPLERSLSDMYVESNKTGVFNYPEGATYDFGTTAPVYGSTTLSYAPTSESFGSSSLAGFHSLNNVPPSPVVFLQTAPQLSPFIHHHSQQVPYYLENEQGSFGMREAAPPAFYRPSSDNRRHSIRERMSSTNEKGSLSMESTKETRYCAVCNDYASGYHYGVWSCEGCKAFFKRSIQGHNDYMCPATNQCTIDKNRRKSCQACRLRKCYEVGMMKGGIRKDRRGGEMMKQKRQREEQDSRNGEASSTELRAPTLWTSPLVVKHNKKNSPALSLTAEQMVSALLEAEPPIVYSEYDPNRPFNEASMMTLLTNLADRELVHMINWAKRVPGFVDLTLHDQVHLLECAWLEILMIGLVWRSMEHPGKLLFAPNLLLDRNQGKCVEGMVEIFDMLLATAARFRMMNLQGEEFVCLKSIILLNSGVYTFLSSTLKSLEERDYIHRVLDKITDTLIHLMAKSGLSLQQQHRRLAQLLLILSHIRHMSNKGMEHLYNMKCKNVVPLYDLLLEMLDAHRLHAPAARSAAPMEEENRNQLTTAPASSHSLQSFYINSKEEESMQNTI
Sequence of Nuclear receptor subfamily 1 group I member 2 (Mus musculus) (O54915 whole entry, looked up, the tested form may be a part): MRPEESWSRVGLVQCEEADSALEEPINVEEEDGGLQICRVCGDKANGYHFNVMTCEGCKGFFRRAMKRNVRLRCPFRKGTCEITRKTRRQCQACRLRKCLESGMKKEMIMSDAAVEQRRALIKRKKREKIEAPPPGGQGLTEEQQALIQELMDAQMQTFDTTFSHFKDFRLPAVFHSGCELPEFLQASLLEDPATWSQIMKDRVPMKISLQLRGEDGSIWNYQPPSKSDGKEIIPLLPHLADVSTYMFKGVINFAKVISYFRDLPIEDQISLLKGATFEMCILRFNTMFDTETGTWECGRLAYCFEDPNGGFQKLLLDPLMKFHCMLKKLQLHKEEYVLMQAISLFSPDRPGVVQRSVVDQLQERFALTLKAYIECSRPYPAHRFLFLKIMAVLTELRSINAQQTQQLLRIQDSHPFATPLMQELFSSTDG
Sequence of GAL4 Transcription Factor (Internal Marker), GAL4 (gene 855828) (P04386 whole entry, looked up, the tested form may be a part): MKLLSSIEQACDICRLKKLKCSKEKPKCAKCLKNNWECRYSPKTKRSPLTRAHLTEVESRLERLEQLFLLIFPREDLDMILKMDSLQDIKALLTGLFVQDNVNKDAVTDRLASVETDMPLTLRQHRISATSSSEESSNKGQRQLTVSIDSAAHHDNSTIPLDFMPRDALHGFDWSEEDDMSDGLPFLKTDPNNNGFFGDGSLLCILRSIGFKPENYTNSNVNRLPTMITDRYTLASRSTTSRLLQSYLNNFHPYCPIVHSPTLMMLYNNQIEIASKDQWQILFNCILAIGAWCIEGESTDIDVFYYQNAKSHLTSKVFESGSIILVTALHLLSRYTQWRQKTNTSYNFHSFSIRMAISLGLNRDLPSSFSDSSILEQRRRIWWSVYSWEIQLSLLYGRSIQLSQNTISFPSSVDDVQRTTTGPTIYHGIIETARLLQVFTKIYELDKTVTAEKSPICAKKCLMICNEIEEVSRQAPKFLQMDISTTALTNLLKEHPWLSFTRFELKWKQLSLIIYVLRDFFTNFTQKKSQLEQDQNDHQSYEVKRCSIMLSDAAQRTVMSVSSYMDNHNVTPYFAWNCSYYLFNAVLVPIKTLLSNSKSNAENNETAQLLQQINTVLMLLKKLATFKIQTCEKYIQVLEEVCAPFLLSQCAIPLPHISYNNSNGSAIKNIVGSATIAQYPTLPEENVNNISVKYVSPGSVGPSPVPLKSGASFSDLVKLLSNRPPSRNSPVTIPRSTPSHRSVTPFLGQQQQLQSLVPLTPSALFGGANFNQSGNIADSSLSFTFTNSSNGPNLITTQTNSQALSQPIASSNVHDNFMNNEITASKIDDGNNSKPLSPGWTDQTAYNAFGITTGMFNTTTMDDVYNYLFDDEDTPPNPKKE
Sequence of zebrafish Estrogen Receptor (ER1), esr1 (gene 259252) (P57717 whole entry, looked up, the tested form may be a part): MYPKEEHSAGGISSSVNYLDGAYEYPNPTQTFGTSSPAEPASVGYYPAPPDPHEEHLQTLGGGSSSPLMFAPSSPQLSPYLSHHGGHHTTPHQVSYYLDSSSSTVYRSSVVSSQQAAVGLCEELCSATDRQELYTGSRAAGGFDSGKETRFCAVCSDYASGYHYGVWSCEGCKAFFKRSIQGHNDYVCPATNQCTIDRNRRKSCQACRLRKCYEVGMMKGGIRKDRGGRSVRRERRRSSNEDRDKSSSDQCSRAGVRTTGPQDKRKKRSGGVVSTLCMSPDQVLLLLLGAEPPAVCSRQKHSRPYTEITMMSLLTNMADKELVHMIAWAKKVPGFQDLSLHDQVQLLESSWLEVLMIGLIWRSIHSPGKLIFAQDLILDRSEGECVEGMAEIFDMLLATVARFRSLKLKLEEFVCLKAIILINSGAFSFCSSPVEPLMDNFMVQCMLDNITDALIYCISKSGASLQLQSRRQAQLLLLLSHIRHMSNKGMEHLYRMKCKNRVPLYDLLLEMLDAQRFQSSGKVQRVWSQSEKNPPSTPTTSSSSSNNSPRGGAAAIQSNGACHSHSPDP
Sequence of Peroxisome proliferator-activated receptor gamma (Homo sapiens) (P37231 whole entry, looked up, the tested form may be a part): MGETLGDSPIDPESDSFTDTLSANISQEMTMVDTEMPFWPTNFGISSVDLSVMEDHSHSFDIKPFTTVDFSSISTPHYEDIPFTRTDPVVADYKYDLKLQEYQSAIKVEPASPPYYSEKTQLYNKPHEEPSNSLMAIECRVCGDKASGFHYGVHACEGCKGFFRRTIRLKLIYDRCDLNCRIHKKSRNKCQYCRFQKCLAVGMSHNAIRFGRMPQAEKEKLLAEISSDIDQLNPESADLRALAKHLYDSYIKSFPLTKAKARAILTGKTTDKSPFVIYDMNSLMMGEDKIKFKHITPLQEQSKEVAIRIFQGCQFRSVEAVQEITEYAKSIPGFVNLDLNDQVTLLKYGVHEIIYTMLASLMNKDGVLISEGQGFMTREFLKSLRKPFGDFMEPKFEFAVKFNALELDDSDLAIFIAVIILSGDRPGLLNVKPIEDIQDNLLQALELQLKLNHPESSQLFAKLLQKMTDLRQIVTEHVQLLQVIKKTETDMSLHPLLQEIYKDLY
Sequence of Estrogen receptor beta (Homo sapiens) (Q92731 whole entry, looked up, the tested form may be a part): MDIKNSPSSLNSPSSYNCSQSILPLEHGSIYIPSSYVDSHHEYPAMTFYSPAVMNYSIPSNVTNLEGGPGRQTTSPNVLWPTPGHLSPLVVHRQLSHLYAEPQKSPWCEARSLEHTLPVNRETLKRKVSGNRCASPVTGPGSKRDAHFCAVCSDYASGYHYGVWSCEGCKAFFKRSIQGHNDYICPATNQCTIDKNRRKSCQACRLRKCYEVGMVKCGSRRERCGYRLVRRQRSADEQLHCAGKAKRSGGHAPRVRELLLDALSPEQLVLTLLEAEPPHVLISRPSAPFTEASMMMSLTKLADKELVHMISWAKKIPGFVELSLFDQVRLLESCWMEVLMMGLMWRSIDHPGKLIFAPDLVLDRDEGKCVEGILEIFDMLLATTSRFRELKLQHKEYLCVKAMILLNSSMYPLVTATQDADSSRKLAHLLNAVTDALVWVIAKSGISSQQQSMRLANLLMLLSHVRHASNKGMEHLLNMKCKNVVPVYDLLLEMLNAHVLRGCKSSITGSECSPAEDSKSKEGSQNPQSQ

What is called AC50 is the midpoint of the concentration-response curve, whichever way the signal moves. As for `C=C1C[C@H]2[C@@H]3C=C(C)C4=CC(=O)CC[C@]4(C)[C@H]3CC[C@]2(C)[C@@]1(OC(C)=O)C(C)=O`, the compound was called inactive in experiment [1], in experiment [2], in [3], in experiment [4], in [5] and in experiment [6]. In addition, the compound was called inactive in experiment [7] and in experiment [8]. The AC50 in [9] was 931 nM (active) and 619 nM (active).
Consider `O=C(O)/C=C/c1ccccc1`, for which the compound was classed as inactive in experiment [10], in experiment [11], in [3], in [6], in [12] and in [7]. The outcome in experiment [8] and in experiment [9] was inactive. Besides, the concentration at half-maximal activity (AC50) in experiment [4] is 31.6 µM (active).
As for `COc1ccc(C(=O)c2ccccc2)c(O)c1`, the compound was called inactive in experiment [13], in [14], in experiment [1] and in experiment [11]. The AC50 in experiment [10] is 4.74 µM (active) and 26.3 µM (active); in experiment [14], 26.8 µM (active); in experiment [2], 11 µM (active) and 16.7 µM (active); in experiment [11] it was 6.73 µM (active); in experiment [3], 9.9 µM (active); in experiment [4], 5.07 µM (active) and 26 µM (active). Besides, the AC50 is 43.3 µM (active) and 14.3 µM (active) in experiment [6]; 6.54 µM (active) and 26.4 µM (active) in [12]; 7.66 µM (active) and 2.39 µM (active) in experiment [15]; 74.1 µM (active) and 41.1 µM (active) in experiment [7]; 78.9 µM (active) and 63.2 µM (active) in experiment [8]; 26.7 µM (active) in [9].
`Oc1ccccc1Cc1ccccc1O`: the compound was called inactive in experiment [13], in experiment [10], in experiment [1], in experiment [11], in experiment [5] and in experiment [9]. The AC50 is 26.9 µM (active) in experiment [10]; 8.23 µM (active) and 7.6 µM (active) in experiment [14]; 58.4 µM (active) and 100 µM (active) in experiment [2]; 7.64 µM (active) in experiment [11]; 27.3 µM (active) and 8.24 µM (active) in experiment [3]; 26.5 µM (active) and 7.86 µM (active) in experiment [4]. In addition, the AC50 in [6] was 29.1 µM (active) and 18.2 µM (active); in experiment [12], 26.9 µM (active) and 8.47 µM (active); in [15], 27 µM (active) and 10.5 µM (active); in experiment [7], 43.4 µM (active) and 30.3 µM (active); in [8] it was 58.3 µM (active) and 34.4 µM (active); in experiment [9] it was 26.3 µM (active).
As for `COc1ccc(-c2coc3cc(O)cc(O)c3c2=O)cc1`, the compound was classed as inactive in experiment [13], in experiment [18], in [7], in [8] and in experiment [9]. Also, the AC50 in [10] was 1.27 µM (active) and 161 nM (active); in experiment [14], 83.6 nM (active) and 65.3 nM (active); in experiment [16] it was 1.81 µM (active); in [2], 4.02 µM (active) and 458 nM (active); in experiment [11], 1.24 µM (active) and 200 nM (active); in experiment [3] it was 260 nM (active) and 38 nM (active). In addition, the AC50 in experiment [17] was 10 µM (active) and 6.25 µM (active); in experiment [4] it was 1.07 µM (active) and 98.3 nM (active); in experiment [6] it was 2.28 µM (active) and 310 nM (active); in experiment [12] it was 931 nM (active) and 276 nM (active); in experiment [15] it was 501 nM (active) and 6.78 nM (active); in [9], 2.51 µM (active).
